Measurements published in PubChem BioAssay (NCI).
The panel holds about 83,000 compounds, 20% with a hit somewhere; the sample as a whole holds those more often.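 Interpretation: 100, growth as untreated; towards 0, rising growth inhibition; 0, no net growth; 0 to -100, cell death. Compounds scoring below 10 were considered active.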 Values without a mark were called inactive. Active and inactive are the calls of the source.

What was measured:
Assay in all cases: NCI-60 one-dose screen, 48 h (100 = growth as untreated, 0 = no growth, -100 = all killed)
Conditions in all cases: 10 µM unless noted
NCI-H23 lung = tested on: NCI-H23 lung
NCI-H226 lung = tested on: NCI-H226 lung
NCI-H322M lung = tested on: NCI-H322M lung
HOP-62 NSCLC = tested on: HOP-62 NSCLC
NCI-H460 lung = tested on: NCI-H460 lung
HOP-92 NSCLC = tested on: HOP-92 NSCLC
NCI-H522 lung = tested on: NCI-H522 lung
A549/ATCC NSCLC = tested on: A549/ATCC NSCLC
786-0 renal = tested on: 786-0 renal
COLO 205 colon = tested on: COLO 205 colon

Row | Compound | growth (NCI-H23 lung) | growth (NCI-H226 lung) | growth (NCI-H322M lung) | growth (HOP-62 NSCLC) | growth (NCI-H460 lung) | growth (HOP-92 NSCLC) | growth (NCI-H522 lung) | growth (A549/ATCC NSCLC) | growth (786-0 renal) | growth (COLO 205 colon)
1 | O=C1CC(c2ccc3c(c2)OCO3)c2ncn(-c3ccc(Cl)cc3)c2N1 (stereo not given) | 41% | 69.8% | 51.9% | 60.3% | 14.3% | 69.7% | -19.2% (active) | 48.7% | 38.4% | 99.5%
2 | C#Cc1cccc(Nc2ncnc3cc(OC)c(OCCCCCCC(=O)NO)cc23)c1 | -31.4% (active) | -10.9% (active) | -8.88% (active) | -37.5% (active) | 1.24% (active) | -26.4% (active) | -58.2% (active) | -32.8% (active) | -15.4% (active) | -65% (active)
3 | Cc1c(NC(=O)OC[C@@H]2COCCN2)cn2ncnc(Nc3ccc4c(cnn4Cc4cccc(F)c4)c3)c12 | -12.9% (active) | -1.69% (active) | -1.86% (active) | -25% (active) | 4.49% (active) | -12.7% (active) | -30.4% (active) | -9.38% (active) | 0.0698% (active) | -45.4% (active)
4 | CS(=O)(=O)N1CCN(Cc2cc3nc(-c4cccc5[nH]ncc45)nc(N4CCOCC4)c3s2)CC1 | 37.7% | 39.3% | -6.73% (active) | 30.9% | 23.2% | -17.1% (active) | 20.8% | 8.23% (active) | -7.35% (active) | 1.08% (active)
5 | C[C@H](NC(=O)c1c(N)nn2cccnc12)c1cc2cccc(C#Cc3cnn(C)c3)c2c(=O)n1-c1ccccc1 | 40.9% | 70.3% | 53.6% | 11.8% | 30.4% | 9.5% (active) | 14.1% | 20.3% | 19.1% | -11.7% (active)
6 | O=C(COc1cccc(/C=C2\Cc3ccc(Cl)cc3C2=O)c1)Nc1nccs1 | 78.5% | 86.1% | 96.9% | 96.5% | 89.2% | 77.2% | 2.66% (active) | 88.7% | 98.5% | 113%
7 | COc1cc2ncnc3c2cc1OCCCCCN(C)Cc1ccc(Br)cc1N3 | 70.2% | 88.3% | 0.138% (active) | 74.5% | 36.7% | 64.6% | -9.44% (active) | 35.1% | 68.7% | 51.3%
8 | Cc1cc(O)cc(-c2c(-c3ccnc(-c4cccnc4)c3)cnn2C)c1 | 93.6% | 69.5% | 66.6% | 67.2% | 67.4% | 42.7% | 46.9% | 78.1% | 67.7% | 84.6%
9 | COc1ccc2c(CCc3ccc(Cl)cc3)c3[n+](cc2c1OC)CCc1cc2c(cc1-3)OCO2 | 26.1% | 71.4% | 90.4% | 75.8% | 10.6% | 25% | 13.4% | 50.7% | 73.4% | 27.1%
10 | CCN(CC)CCNC(=O)c1c(C)[nH]c(/C=C2\C(=O)Nc3ccc(F)cc32)c1C | 21.4% | 51.1% | 31.4% | 26% | 1.9% (active) | 30.3% | -46% (active) | 0.0489% (active) | -63.8% (active) | -80.3% (active)
11 | COc1ccc(/C(C)=C(\c2ccc(Cl)cc2)c2ccc(OCCN3CCCCCC3)cc2)cc1 | 51.3% | 60.6% | 79.5% | 48.4% | 32.3% | 79.5% | 51.5% | 39.4% | 59.7% | 17.2%
12 | O=c1[nH]c([C@@H]2CCCN2)nc2c1oc1ccc(Cl)cc12 | 60.7% | 51.8% | 56% | 47.2% | 34.4% | 39.8% | 24.7% | 37.9% | 84.4% | 12%
13 | Clc1ccc2c(NCCCNCc3ccc4c(c3)OCO4)ccnc2c1 | 72.7% | 80.1% | 71.8% | 42.7% | 60.5% | 47.4% | 20.1% | 51.2% | 66.8% | -56.6% (active)
14 | O=C(Nc1ccc(N=Nc2ccccc2)cc1)c1cccc2ccccc12 | 81.2% | 78.2% | 77.9% | 60.5% | 61.1% | 82.5% | 34.9% | 46.1% | 79.4% | 77.1%
15 | COc1cnc2c(c1)C(=O)c1c-2n(CCCNC2=NCCS2)c(=O)c2cc(Cl)ccc12 | -52.4% (active) | 46.9% | -43.9% (active) | -78.9% (active) | -80.3% (active) | 77.6% | -64.7% (active) | -89.6% (active) | -96.7% (active) | -74.3% (active)
16 | Cc1cc(C(O)CN(C)C)cc2c1ccc1cc(C(C)C)ccc12 (stereo not given) | 30.1% | 33.6% | -10.1% (active) | 50.2% | -35.7% (active) | 5.86% (active) | -25% (active) | 32.9% | 14.5% | -78.1% (active)
17 | CNS(=O)(=O)Nc1nccc(Cc2c(C)c3ccc(Oc4ncccn4)cc3oc2=O)c1F | 24.1% | 58% | 33.3% | 42.8% | 61.3% | -4.71% (active) | 52% | 38.3% | 68% | 8.97% (active)
18 | COC(=O)[C@@H](C)CNS(=O)(=O)N(c1cc(C(F)(F)F)cc(C(F)(F)F)c1)C1CCN(Cc2ccc(F)cc2)CC1 | 66.8% | 70.1% | 79% | 79% | 62.3% | 47.8% | 56.1% | 54% | 59.7% | -43.2% (active)
19 | O=C(CNc1nnc(-c2ccc(Cl)cc2)o1)Nc1ccc(-c2nc3ccccc3s2)cc1 | 88.7% | 82.9% | 95.1% | 107% | 99.7% | 87.9% | 77.1% | 95.8% | 101% | 104%
20 | CCCCCc1ccc(C)cc1OC(=O)CCl | 113% | 104% | 97.3% | 109% | 104% | 73.6% | 103% | 108% | 110% | 107%
21 | c1ccc2c(c1)CCN(NCCN1CCCC1)C2 | 86.7% | 88.8% | 98.2% | 75.4% | 107% | 80.4% | 91.3% | 85.5% | 101% | 91.8%
22 | COc1cc(Nc2ncc(F)c(Nc3ccc4c(n3)N(COP(=O)(O)O)C(=O)C(C)(C)O4)n2)cc(OC)c1OC | 29.7% | -14.6% (active) | 20.6% | 2.67% (active) | 25.4% | -39.5% (active) | -28.5% (active) | 0.294% (active) | -23.8% (active) | -22.8% (active)
23 | Cc1ccc(-[n+]2c3cc(N)c(C)cc3nc3cc(C)c(Nc4ccccc4)cc32)cc1 | -74.4% (active) | -67% (active) | -53.1% (active) | -64.9% (active) | -48.2% (active) | -60.5% (active) | -48.8% (active) | -18.9% (active) | -93% (active) | -94.9% (active)
24 | O=C(Nc1nc2cccc(-c3ccc(CN4CCS(=O)(=O)CC4)cc3)n2n1)C1CC1 | 65.2% | 55.9% | 87.6% | 57.3% | 5.79% (active) | 96.3% | 6.67% (active) | 60.1% | 85.5% | 59.5%
25 | CC1(C)NC(=O)c2[nH]c3c(Cl)c(Cl)ccc3c2C1C#N (stereo not given) | 75.8% | 53.9% | 90.5% | 82.5% | 88.7% | 54.3% | 67.8% | 80.1% | 82.6% | 92.3%
26 | O=S1(=O)OC(c2ccc(O)c(Cl)c2)(c2ccc(O)c(Cl)c2)c2ccccc21 | 97.8% | 93.9% | 107% | 99.5% | 101% | 60.6% | 93.4% | 99.1% | 110% | 103%
